# Measured values: PubChem BioAssay (NCATS)
# Inconclusive results are not listed.
# Experiment: qHTS Assay for Lipid Storage Modulators (AID 1519)
# Details: Drosophila S3 cells, BODIPY lipid droplet/cell ratio, laser cytometry; measured here: cell count channel max response; cells loaded with oleic acid
# Method in brief: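 Cells seeded at 5,000 per well were treated with compounds over a concentration series and loaded with oleic acid (400 uM, as added). Lipid droplet fluorescence (488 nm excitation, 500-530 nm channel) was read by laser-scanning cytometry and normalized to 20 uM Triacsin C.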
row,SMILES,max response
1,CC1(C)S[C@H]2C(NC(=O)[C@@H](N)c3ccc(O)cc3)C(=O)N2[C@@H]1C(=O)O (stereo not given in full),17.1%
2,N[C@H](Cc1ccc(O)cc1)C(=O)O,-25.6%
3,CN(C)CCc1c[nH]c2ccc(CC3COC(=O)N3)cc12 (stereo not given),-1.36%
4,COC(=O)CCCC[C@@H]1SC[C@@H]2NC(=O)N[C@@H]21,-0.817%
5,C=C1CC/C=C(\C)CC[C@@H]2[C@@H]1CC2(C)C,-19.4%
6,C[C@@]12CCC(=O)C=C1C=CC1C2CC[C@]2(C)C1CC[C@@]21CCC(=O)O1 (stereo not given in full),3.63%
7,CC1=C(C2=C(C)C(C(C)C)C3=C(C(=O)C(O)C3O)C2O)C(O)C2=C(C(O)C(O)C2=O)C1C(C)C (stereo not given),12.4%
8,C[C@H](CCC(=O)O)[C@H]1CC[C@H]2[C@H]3C(C[C@H](O)[C@]12C)[C@@]1(C)CC[C@@H](O)C[C@H]1C[C@H]3O (stereo not given in full),17.9%
9,NC(CCC(=O)N[C@@H](CS)C(=O)NCC(=O)O)C(=O)O (stereo not given in full),11.9%
10,CC(C)Oc1ccc2c(=O)cc(-c3ccccc3)oc2c1,14.7%
11,C[C@@H]1O[C@@H](O[C@H]2[C@H](Oc3cc(O)c4c(c3)O[C@H](c3ccc(O)cc3)CC4=O)O[C@H](CO)[C@@H](O)[C@@H]2O)[C@H](O)[C@H](O)[C@H]1O,-6.96%
12,N[C@H](CO)Cc1cnc[nH]1,11.7%
13,COC1OC2COC(c3ccccc3)OC2C(O)C1O (stereo not given),4.47%
14,CCCCCCCCCc1ccc(OCCOCCOCCOCCOCCOCCOCCOCCOCCO)cc1,4.66%
15,CC(=O)O[C@@]1(C(C)=O)CCC2C3CC(C)C4=CC(=O)CC[C@@]4(C)C3CC[C@]21C (stereo not given in full),4.77%
16,O=C(O)C1=C[C@@H](O)[C@@H](O)[C@H](O)C1,13.7%
17,NC(=O)NCCC[C@H](N)C(=O)O,-16.4%
18,N[C@@H]1C(O)OC(CO)C(O)C1O (stereo not given in full),7.77%
19,CC(=O)OCC(=O)[C@@]12OC3(CCCC3)OC1CC1C3CCC4=CC(=O)C=C[C@@]4(C)[C@]3(F)C(O)C[C@]12C (stereo not given in full),-2.26%
20,CC1=CC(=O)[C@@H]2C[C@H]1C2(C)C,-1.97%

row,SMILES,max response
1,CCC1OC(=O)CC(O)C(C)[C@@H](O[C@@H]2OC(C)[C@H](O[C@@H]3C[C@@](C)(O)C(O)C(C)O3)C(N(C)C)C2O)[C@H](CC=O)CC(C)C(=O)/C=C/C(C)=C/[C@@H]1COC1OC(C)C(O)C(OC)[C@@H]1OC (stereo not given in full),-1.62%
2,COC(=O)[C@H]1[C@@H]2C[C@@H]3c4[nH]c5ccccc5c4CCN3C[C@H]2CC[C@H]1O,12.3%
3,CC[C@H](CC[C@@H](C)C1CC[C@H]2[C@@H]3CC=C4C[C@@H](O)CC[C@]4(C)[C@H]3CC[C@]12C)C(C)C (stereo not given in full),43.5%
4,C=Cc1c(C)/c2[n-]/c1=C\c1[n-]c(c(CC)c1C)/C=c1\[n-]c3c(c1C)C(=O)C(C(=O)[O-])C=3c1[n-]c(c(C)c1CCC(=O)[O-])\C=2.[Cu].[Na+].[Na+] (stereo not given),-5.82%
5,CCC(=O)O[C@@]1(C(=O)CCl)C(C)CC2C3CCC4=CC(=O)C=C[C@@]4(C)[C@]3(F)C(O)C[C@]21C (stereo not given in full),9.83%
6,CC(=O)[C@]1(O)CCC2C3C=C(Cl)C4=CC(=O)C5CC5[C@@]4(C)C3CC[C@]21C (stereo not given in full),4.22%
7,CO[C@]12C(COC(N)=O)C3=C(C(=O)C(C)=C(N)C3=O)N1CC1NC12 (stereo not given in full),5.7%
8,COC1OC(CO)C(OC2OC(C(=O)O)C(OC3OC(COS(=O)(=O)O)C(OC4OC(C(=O)O)C(OC5OC(CO)C(OC6OC(C(=O)O)C(OC7OC(COS(=O)(=O)O)C(OC8OC(C(=O)O)=C[C@H](O)C8OS(=O)(=O)O)C(O)C7NC(C)=O)[C@@H](O)C6O)C(O)C5NC(C)=O)[C@@H](O)C4O)C(O)C3NC(C)=O)[C@@H](O)C2O)C(O)C1NC(C)=O (stereo not given in full),-2.95%
9,CC(C)CCCC(C)C1CCC2C3CC=C4CC(O)CCC4(C)C3CCC12C (stereo not given),5.9%
10,C[C@@]12C=CC(=O)C=C1CCC1C3CC(O)[C@@](O)(C(=O)CO)[C@]3(C)CC(O)[C@]12F (stereo not given in full),11.4%
11,O=c1[nH]c(=O)n([C@@H]2O[C@H](CO)[C@@H](O)[C@H]2O)cc1F,0.66%
12,CCC1OC(=O)C(C)[C@@H](O[C@H]2C[C@@](C)(OC)C(O)C(C)O2)C(C)[C@@H](O[C@@H]2OC(C)CC(N(C)C)C2O)[C@@](C)(O)CC(C)C(=O)[C@@H](C)C(O)[C@]1(C)O (stereo not given in full),15.2%
13,O=c1ccn([C@H]2C[C@H](O)[C@@H](CO)O2)c(=O)[nH]1,9.77%
14,O=C(O)C1(O)C[C@H](O)C(O)[C@@H](O)C1 (stereo not given in full),-6.02%
15,CC1C2CCC3C4CC=C5CC(N(C)C)CC[C@@]5(C)C4CC[C@@]32CN1C (stereo not given in full),14%
16,O=c1[nH]c(=O)n([C@@H]2O[C@H](CO)[C@@H](O)[C@H]2O)cc1Br,-11.6%
17,COC1CC(O[C@H]2/C(C)=C/CC3CC(C[C@]4(CCC(C)C(C5CCCCC5)O4)O3)OC(=O)[C@H]3C=C(C)/C(=N/O)C4OC/C(=C\C=C\[C@@H]2C)[C@@]43O)OC(C)C1O (stereo not given in full),13.8%
18,C#C[C@]1(O)CCC2C3CCC4=CC(=O)CCC4C3CC[C@@]21C (stereo not given in full),2.28%
19,CCC(C)C(=O)OC1CC(O)C=C2C=CC(C)C(CCC(O)CC(O)CC(=O)O)C21 (stereo not given),11.3%
20,OCC1OC(n2cnc3c(=S)nc[nH]c32)C(O)C1O (stereo not given),-3.48%
